# Measurements published in PubChem BioAssay (Tox21).
# Records with an inconclusive call do not appear. Where a call stands in place of a potency, no number is given. A number with no mark means an inactive call. Active and inactive are the calls of the source. Unless noted, calls follow the shape of the dose curve; as a rule, active = well fitted curve in the direction sought with a large enough effect in the repeat runs; inconclusive = weak or mixed curves; inactive = no such curve, though single readings can be large; an effect the other way counts as inactive or inconclusive.
# Tests used:
# [1] = qHTS assay to identify small molecule agonists of the RXR signaling pathway - cell viability counter screen (AID 1159529);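 also: HEK 293T cells carrying an RXR-alpha UAS beta-lactamase reporter; series mostly up to about 77 µM; nearly all actives have a fitted effect of over 50% in size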
# Method in brief: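 RXR-alpha-UAS-bla HEK 293T cells in medium with 2% charcoal-stripped FBS were preincubated 5 hr, then exposed to compounds for 16 hr at 37 C. Viability was read as CellTiter-Glo luminescence after 30 min at room temperature.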
# [2] = qHTS assay to identify small molecule antagonists of the retinoid acid receptor (RAR) signaling pathway - cell viability counter screen (AID 1159551); also: nearly all actives have a fitted effect of over 35% in size
# Method in brief: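 Cells (C3RL4) are plated, incubated overnight, dosed with compound in DMSO, then given retinol at 1 uM final. After 6 h at 37 C, CellTiter-Glo is added and luminescence read following 30 min at room temperature.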
# [3] = qHTS assay to identify small molecule antagonists of the retinoic acid receptor (RAR) signaling pathway (AID 1159552; also: nearly all actives have a fitted effect of over 50% in size)
# Method in brief: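 RARE-luc C3RL4 cells; cpds + 1 uM (final) retinol, 6 hr, 37 C/5% CO2; luciferase reagent, 30 min RT, luminescence readout. Inhibitors of retinol-driven signal scored.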
# [4] = qHTS assay to identify small molecule agonists of the retinoic acid receptor (RAR) signaling pathway (AID 1159553); also: potency is read from the fitted curve at half-maximal effect
# Method in brief: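 Seed C3RL4 reporter cells at 1,000 per well and incubate overnight at 37 C. Add compounds in DMSO, incubate 6 hr. Add luciferase reagent, wait 30 min at room temperature, read luminescence.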
# [5] = qHTS assay to identify small molecule antagonists of the estrogen related receptor (ERR) signaling pathway from Tox21 library - cell viability counter screen (AID 1224834); also: nearly all actives have a fitted effect of over 30% in size
# Method in brief: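 ERR cells, 2,000/well; 6 h settle at 37 C/5% CO2; pin-tool compound transfer in DMSO; 17.5 h at 37 C; CellTiter-Fluor, 30 min; fluorescence intensity.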
# [6] = molecular target: Luciferin 4-monooxygenase (Photinus pyralis) (UniProt P08659); test: qHTS assay to identify small molecule inhibitors of firefly luciferase (AID 1224835); also: nearly all actives have a fitted effect of over 25% in size; also: potency is read from the fitted curve at half-maximal effect
# Luciferin 4-monooxygenase (Photinus pyralis), sequence (P08659 whole entry, looked up): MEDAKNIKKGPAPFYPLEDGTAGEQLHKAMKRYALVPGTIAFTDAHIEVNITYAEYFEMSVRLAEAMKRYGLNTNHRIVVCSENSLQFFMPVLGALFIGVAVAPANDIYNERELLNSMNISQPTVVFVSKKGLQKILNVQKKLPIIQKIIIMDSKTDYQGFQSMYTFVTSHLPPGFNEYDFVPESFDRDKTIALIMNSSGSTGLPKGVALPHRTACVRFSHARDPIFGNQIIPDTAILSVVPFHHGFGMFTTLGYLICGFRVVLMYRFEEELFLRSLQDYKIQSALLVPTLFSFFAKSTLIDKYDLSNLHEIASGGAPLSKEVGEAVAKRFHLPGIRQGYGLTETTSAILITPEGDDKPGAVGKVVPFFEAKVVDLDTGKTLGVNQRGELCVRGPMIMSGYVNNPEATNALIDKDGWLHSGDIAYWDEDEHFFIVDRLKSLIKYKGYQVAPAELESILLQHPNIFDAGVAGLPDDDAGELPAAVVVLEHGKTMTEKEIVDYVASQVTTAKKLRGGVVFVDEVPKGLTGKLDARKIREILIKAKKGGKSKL
# Method in brief: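 Biochemical qHTS: compounds run as interplate titrations against purified firefly enzyme, with D-luciferin and ATP each at its KM concentration. Light output recorded by CCD imaging.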
# [7] = qHTS assay to identify small molecule agonists of the constitutive androstane receptor (CAR) signaling pathway - cell viability counter screen (AID 1224836); also: series mostly up to about 92 µM; nearly all actives have a fitted effect of over 45% in size
# Method in brief: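 HepG2 cells stably carrying hCAR and a CYP2B6-2.2kb reporter were plated 4 h, then given compounds at 15 concentrations plus PK11195 (final 0.75 uM). After 23 h at 37 C, viability was read by CellTiter-Fluor fluorescence.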
# [8] = qHTS assay to identify small molecule antagonists of the constitutive androstane receptor (CAR) signaling pathway - cell viability counter screen (AID 1224837); also: series mostly up to about 92 µM; nearly all actives have a fitted effect of over 45% in size
# Method in brief: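 Viability was measured with CellTiter-Fluor in a HepG2 line carrying stably transfected hCAR and a CYP2B6-2.2kb construct. Cells were exposed for 23 hr at 37 C to 15 compound concentrations with 50 nM CITCO as agonist.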
# [9] = molecular target: Nuclear receptor subfamily 1 group I member 3 (Homo sapiens) (UniProt Q14994); test: qHTS assay to identify small molecule antagonists of the constitutive androstane receptor (CAR) signaling pathway (AID 1224838); also: nearly all actives have a fitted effect of over 40% in size
# Nuclear receptor subfamily 1 group I member 3 (Homo sapiens), sequence (Q14994 whole entry, looked up): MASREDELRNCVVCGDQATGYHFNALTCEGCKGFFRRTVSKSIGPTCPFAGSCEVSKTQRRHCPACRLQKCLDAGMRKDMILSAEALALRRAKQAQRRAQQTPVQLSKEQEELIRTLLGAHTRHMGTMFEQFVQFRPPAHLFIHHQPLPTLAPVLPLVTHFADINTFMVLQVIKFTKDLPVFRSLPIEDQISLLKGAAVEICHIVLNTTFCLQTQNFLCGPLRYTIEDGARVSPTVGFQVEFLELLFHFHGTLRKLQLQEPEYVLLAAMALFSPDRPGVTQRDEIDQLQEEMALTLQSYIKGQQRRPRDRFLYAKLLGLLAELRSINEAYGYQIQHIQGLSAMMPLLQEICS
# Method in brief: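 Antagonist mode used CITCO at a final 50 nM to activate CAR in human hepatoma HepG2 cells carrying stable hCAR and a 2.2 kb CYP2B6 promoter-luciferase construct. Compounds were tested at 15 concentrations over 24 h, with luminescence as the end point.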
# [10] = molecular target: Nuclear receptor subfamily 1 group I member 3 (Homo sapiens) (UniProt Q14994); test: qHTS assay to identify small molecule agonists of the constitutive androstane receptor (CAR) signaling pathway (AID 1224839); also: nearly all actives have a fitted effect of over 15% in size; also: potency is read from the fitted curve at half-maximal effect
# Method in brief: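 HepG2 cells stably expressing hCAR and a CYP2B6-2.2kb luciferase reporter were treated with compounds at 15 concentrations plus 0.75 uM PK11195 (final) for 24 h at 37 C; luminescence was read after ONE-Glo addition.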
# [11] = qHTS assay to identify small molecule antagonists of the estrogen related receptor signaling pathway with the pleiotropic PPARgamma coactivator (PGC) from Tox21 10K library - cell viability counter screen (AID 1224840; active = well fitted cell-killing curve with a large enough effect in the repeat runs, not every such curve was filed as active; also: nearly all actives have a fitted effect of over 40% in size)
# Method in brief: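 Multiplexed viability counter screen in the PGC/ERR cell line: cells treated with DMSO-dissolved compounds for 17.5 hours at 37 C, then viability measured as CellTiter-Fluor fluorescence.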
# [12] = qHTS assay to identify small molecule antagonists of the estrogen related receptor signaling pathway with the pleiotropic PPARgamma coactivator (PGC) from Tox21 10K library (AID 1224841; call rule not given here; also: series mostly up to about 92 µM; actives are mostly falling curves and most rising ones were filed inactive; nearly all actives have a fitted effect of over 50% in size)
# Method in brief: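 Steps: plate 2,000 PGC/ERR cells per well; incubate 6 h at 37 C with 5% CO2; transfer compounds from DMSO stocks by pin tool; incubate 18 h at 37 C; add One-Glo; measure luminescence 30 min later.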
# [13] = qHTS assay to identify small molecule agonists of the estrogen related receptor signaling pathway with the pleiotropic PPARgamma coactivator (PGC) from Tox21 10K library (AID 1224842); also: nearly all actives have a fitted effect of over 15% in size
# Method in brief: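 PGC/ERR reporter cell line, 2,000 cells per well, incubated 6 h at 37 C before 23 nL compound in DMSO was added. After 18 h at 37 C, One-Glo luminescence read following 30 min at room temperature.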
# [14] = molecular target: Thyrotropin receptor (Homo sapiens) (UniProt P16473); test: qHTS assay to identify small molecule agonists of the thyroid stimulating hormone receptor (TSHR) signaling pathway (AID 1224843; calls by dose curve; also: nearly all actives have a fitted effect of over 45% in size)
# Thyrotropin receptor (Homo sapiens), sequence (P16473 whole entry, looked up): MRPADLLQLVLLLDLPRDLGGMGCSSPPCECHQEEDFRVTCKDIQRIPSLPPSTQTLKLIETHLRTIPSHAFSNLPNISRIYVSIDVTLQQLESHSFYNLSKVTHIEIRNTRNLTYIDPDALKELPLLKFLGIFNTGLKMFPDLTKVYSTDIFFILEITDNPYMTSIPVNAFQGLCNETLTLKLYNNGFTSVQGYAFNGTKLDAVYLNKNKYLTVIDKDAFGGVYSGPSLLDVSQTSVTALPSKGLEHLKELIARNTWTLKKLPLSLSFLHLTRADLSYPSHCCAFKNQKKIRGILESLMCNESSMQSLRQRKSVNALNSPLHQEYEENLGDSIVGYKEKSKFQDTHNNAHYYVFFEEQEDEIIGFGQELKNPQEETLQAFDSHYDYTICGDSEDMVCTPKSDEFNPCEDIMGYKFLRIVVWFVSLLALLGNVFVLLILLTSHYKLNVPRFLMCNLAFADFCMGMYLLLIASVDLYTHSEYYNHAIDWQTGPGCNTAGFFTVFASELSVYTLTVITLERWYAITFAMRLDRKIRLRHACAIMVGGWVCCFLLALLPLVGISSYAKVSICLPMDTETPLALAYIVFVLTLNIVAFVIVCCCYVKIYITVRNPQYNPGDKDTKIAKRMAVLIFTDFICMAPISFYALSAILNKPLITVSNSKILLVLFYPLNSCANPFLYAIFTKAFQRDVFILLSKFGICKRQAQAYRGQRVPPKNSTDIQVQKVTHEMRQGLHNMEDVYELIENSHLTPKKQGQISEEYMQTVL
# Method in brief: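 HEK293/TSHR, 800 cells/well; cpd 30 min RT; add cAMP-d2 + anti-cAMP-cryptate, 1 h RT; fluorescence read on plate reader. 15-pt titration, n=3.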
# [15] = qHTS assay to identify small molecule agonists of the hypoxia (HIF-1) signaling pathway - cell viability counter screen (AID 1224844; calls by dose curve; also: nearly all actives have a fitted effect of over 50% in size)
# Method in brief: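 Cytotoxicity was measured in parallel with the HRE-driven beta-lactamase readout: after 17 hrs of compound exposure at 37C, HRE-bla ME-180 cells received CellTiter-Glo and luminescence was recorded 30 min later.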
# [16] = qHTS assay to identify small molecule agonists of the estrogen related receptor (ERR) signaling pathway (AID 1224820)
# Method in brief: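 Following a 6 h settling period, 2,000 ERR cells per well receive DMSO-dissolved compounds by pin tool and incubate 18 h at 37 C; agonist activity is scored from One-Glo luminescence read 30 min post-addition.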
# [17] = tested on: estrogen-related receptor alpha (ERRalpha) with PGC-1alpha coactivator, human; test: qHTS assay to identify small molecule antagonists of the estrogen related receptor signaling pathway with the pleiotropic PPARgamma coactivator (PGC) (AID 1224821; calls by dose curve)
# Method in brief: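 Screening used NTP's PGC/ERR cells, dosed via pin tool with compound in DMSO alongside positive and negative controls. After 18 h at 37 C, One-Glo reagent sat 30 min at room temperature before luminescence detection.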
# [18] = qHTS assay to identify small molecule antagonists of the estrogen related receptor signaling pathway with the pleiotropic PPARgamma coactivator (PGC) cell viability counter screen (AID 1224822;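 also: series mostly up to about 46 µM; viability read after 17.5 h compound exposure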)
# Method in brief: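 Multiplexed viability counter screen run in PGC/ERR cells treated with compounds for 17.5 h at 37 C; live-cell protease signal measured by CellTiter-Fluor fluorescence.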
# [19] = qHTS assay to identify small molecule agonists of the estrogen related receptor signaling pathway with the pleiotropic PPARgamma coactivator (PGC) (AID 1224823)
# Method in brief: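 In this quantitative high-throughput screen, an 18 h, 37 C treatment of PGC/ERR cells with compounds in DMSO preceded a One-Glo luminescence read taken after 30 min at room temperature.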
# [20] = qHTS assay to identify small molecule antagonists of the estrogen related receptor (ERR) signaling pathway (AID 1224819)
# Method in brief: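 qHTS in ERR cells, 2,000/well, 1536 format. Cpd (DMSO) added after 6 h settle, 18 h 37 C. One-Glo luminescence, 30 min RT.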
SMILES,Potency [1],Potency [2],Potency [3],Potency [4],Potency [5],Potency [6],Potency [7],Potency [8],Potency [9],Potency [10],Potency [11],Potency [12],Potency [13],Potency [14],Potency [15],outcome [16],outcome [17],outcome [18],outcome [19],outcome [20]
CON(C)C(=O)Nc1ccc(Br)c(Cl)c1,inactive,inactive,inactive,21.7 µM (active),inactive,39.9 µM (active),inactive,inactive,inactive,48.6 µM (active),inactive,inactive,inactive,inactive,inactive,,,,,
CC(C)(C)C(=O)Cl,inactive,inactive,inactive,inactive,inactive,inactive,inactive,inactive,inactive,inactive,inactive,,,inactive,inactive,,,,,
[O-][Br+2]([O-])O,inactive,inactive,inactive,inactive,inactive,inactive,inactive,inactive,inactive,inactive,inactive,,,inactive,inactive,,,,,
Cn1c(CCCC(=O)O)nc2cc(N(CCCl)CCCl)ccc21,inactive,inactive,inactive,inactive,,inactive,inactive,inactive,,,,inactive,inactive,inactive,inactive,inactive,inactive,inactive,inactive,
CC[C@@H](CO)NC(=O)[C@@H]1C=C2c3cccc4c3c(cn4C)C[C@H]2N(C)C1,inactive,inactive,inactive,inactive,inactive,inactive,inactive,inactive,inactive,inactive,inactive,inactive,inactive,,inactive,inactive,inactive,inactive,inactive,inactive
C=CCC1(C(C)CC)C(=O)NC(=O)NC1=O (stereo not given),inactive,inactive,inactive,inactive,inactive,inactive,inactive,inactive,inactive,inactive,inactive,,,inactive,inactive,,,,,
[P]#[In],inactive,inactive,inactive,inactive,inactive,inactive,inactive,inactive,inactive,inactive,inactive,inactive,inactive,inactive,inactive,,,,,
CS(=O)(=O)c1ccc(C(=O)C2C(=O)CCCC2=O)c(Cl)c1COCC(F)(F)F,inactive,inactive,inactive,inactive,inactive,inactive,inactive,inactive,inactive,inactive,inactive,inactive,inactive,inactive,inactive,,,,,
CCC(C)(C#N)N=NC(C)(C#N)CC (stereo not given),inactive,inactive,inactive,inactive,inactive,inactive,inactive,inactive,inactive,inactive,inactive,inactive,inactive,inactive,inactive,,,,,
C/C=C/CC#N,inactive,inactive,inactive,inactive,inactive,inactive,inactive,inactive,inactive,inactive,inactive,,,inactive,inactive,,,,,
NCC1(CC(=O)O)CCCCC1,inactive,inactive,inactive,inactive,inactive,,inactive,inactive,,,inactive,,,inactive,inactive,,,inactive,,
COC(=O)c1ccccc1CS(=O)(=O)NC(=O)Nc1nc(OC)cc(OC)n1,inactive,inactive,inactive,inactive,inactive,inactive,inactive,inactive,inactive,inactive,inactive,inactive,inactive,inactive,inactive,,,,,
Cl/C=C/CCl,inactive,inactive,inactive,inactive,inactive,inactive,inactive,inactive,inactive,inactive,inactive,inactive,inactive,inactive,inactive,,,,,
O=C(O)C(Br)(Br)Br,inactive,inactive,inactive,inactive,inactive,inactive,inactive,inactive,inactive,inactive,inactive,inactive,inactive,inactive,,,,,,
O=c1[nH]oc2c1CCNC2,inactive,inactive,inactive,inactive,inactive,inactive,inactive,inactive,,,inactive,inactive,inactive,inactive,inactive,inactive,inactive,inactive,inactive,inactive
Nc1c(Cl)c(F)nc(OCC(=O)O)c1Cl,inactive,inactive,inactive,inactive,inactive,inactive,inactive,inactive,inactive,inactive,inactive,inactive,inactive,inactive,inactive,,,,,
CCOC(=O)NC(C)(C)Cc1ccc(Cl)cc1,inactive,inactive,inactive,inactive,inactive,inactive,inactive,inactive,inactive,,inactive,,,inactive,inactive,,,,,
CCCCCCCCSC(=O)Oc1cc(Cl)nnc1-c1ccccc1,inactive,inactive,inactive,inactive,inactive,inactive,inactive,inactive,,,inactive,,,,inactive,,,,,
O=C(CCl)NCO,inactive,inactive,inactive,inactive,inactive,inactive,inactive,inactive,inactive,inactive,,inactive,inactive,inactive,inactive,,,,,
